Our source for the outcome and AC50 values is PubChem BioAssay (EPA / NIEHS).

In test [1] the target is Paired box protein Pax-6 (Homo sapiens) (UniProt P26367). The test can be described thus: ATG_Pax6_CIS: Attagene CIS-FACTORIAL HepG2 Assay for human Paired Box 6 (PAX6) (AID 2282956). The settings on record: HepG2 CIS-FACTORIAL PAX6 reporter transcription, RNA readout; actives raise or lower the signal. Put shortly: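 HepG2 cells transiently transfected with cis-promoter-driven multiplexed reporter units sensing endogenous transcription factor activity; 24 h chemical exposure. Reporter mRNA quantified by RT-PCR, 6-FAM labelling, HpaI digestion and capillary electrophoresis; bidirectional fit versus DMSO baseline.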
Paired box protein Pax-6 (Homo sapiens), sequence (P26367 whole entry, looked up): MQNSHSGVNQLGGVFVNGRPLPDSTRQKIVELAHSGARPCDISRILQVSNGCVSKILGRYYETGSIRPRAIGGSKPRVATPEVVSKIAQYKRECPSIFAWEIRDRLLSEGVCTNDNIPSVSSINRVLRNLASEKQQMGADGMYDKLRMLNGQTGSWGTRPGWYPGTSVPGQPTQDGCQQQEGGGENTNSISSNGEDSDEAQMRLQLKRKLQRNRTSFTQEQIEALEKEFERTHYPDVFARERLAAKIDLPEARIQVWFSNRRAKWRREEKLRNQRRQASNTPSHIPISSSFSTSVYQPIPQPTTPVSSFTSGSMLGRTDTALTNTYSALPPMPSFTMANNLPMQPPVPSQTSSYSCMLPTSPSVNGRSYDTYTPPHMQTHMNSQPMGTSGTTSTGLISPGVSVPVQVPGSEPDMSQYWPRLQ

Test [2] in a line: ATG_PXRE_CIS: Attagene CIS-FACTORIAL HepG2 Assay for human Pregnane X Receptor Element (PXRE) (AID 2282957). The settings on record: HepG2 Attagene CIS-FACTORIAL PXRE reporter, mRNA; actives raise or lower the signal. Put shortly:
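Transfect HepG2 with MRTUs (cis promoter elements); dose chemical, incubate 24 h; isolate RNA, RT with oligo(dT), PCR, 6-FAM label, HpaI cut, CE. Gain/loss fit vs DMSO.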

A short description of test [3]: ATG_PPRE_CIS: Attagene CIS-FACTORIAL HepG2 Assay for human Peroxisome Proliferator-activated Response Element (PPRE) (AID 2282958). The settings on record: HepG2 PPRE cis-element reporter, Attagene transcription factor profiling; actives raise or lower the signal. Put shortly: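 In this cell-based multiplex, a PPRE cis element drives a reporter sequence in transiently transfected HepG2 cells. Following 24 h treatment, labeled cDNA amplicons are sized and quantified by capillary electrophoresis, with DMSO defining baseline.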

Test [4] is described as follows: ATG_RORE_CIS: Attagene CIS-FACTORIAL HepG2 Assay for human RAR-related Orphan Receptor Element (RORE) (AID 2282959). The settings on record: HepG2 Attagene cis-factorial RORE reporter, mRNA; actives raise or lower the signal. Put shortly:
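Endogenous factor activity at a cis response element is read as reporter transcript levels in HepG2 cells, 24 h post-dose. Transcripts are quantified by RT-PCR with capillary electrophoresis, and data fitted in both directions against DMSO.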

Test [5] in a line: ATG_Sox_CIS: Attagene CIS-FACTORIAL HepG2 Assay for human SRY-box transcription factor (SOX) (AID 2282960). The settings on record: HepG2 Attagene cis-factorial SOX reporter, mRNA; actives raise or lower the signal. Put shortly: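 Measures mRNA induction of a SOX1-associated reporter in HepG2 after 24 h dosing. Fluorescently labelled RT-PCR fragments are separated by capillary electrophoresis, and gain or loss relative to DMSO control is fitted.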

Test [6] deals with Transcription factor Sp1 (Homo sapiens) (UniProt P08047). The test can be described thus: ATG_Sp1_CIS: Attagene CIS-FACTORIAL HepG2 Assay for human Specificity Protein 1 (Sp1) (AID 2282961). The settings on record: HepG2 Sp1 cis-reporter transcription, actives raise or lower the signal. In outline: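 Cells: HepG2, transiently transfected with cis-regulated multiplexed reporters. Exposure: 24 h. Detection: reporter transcripts amplified, fluorescently labeled, restriction-digested and sized by capillary electrophoresis. Analysis: bidirectional fit relative to DMSO.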
Transcription factor Sp1 (Homo sapiens), sequence (P08047 whole entry, looked up): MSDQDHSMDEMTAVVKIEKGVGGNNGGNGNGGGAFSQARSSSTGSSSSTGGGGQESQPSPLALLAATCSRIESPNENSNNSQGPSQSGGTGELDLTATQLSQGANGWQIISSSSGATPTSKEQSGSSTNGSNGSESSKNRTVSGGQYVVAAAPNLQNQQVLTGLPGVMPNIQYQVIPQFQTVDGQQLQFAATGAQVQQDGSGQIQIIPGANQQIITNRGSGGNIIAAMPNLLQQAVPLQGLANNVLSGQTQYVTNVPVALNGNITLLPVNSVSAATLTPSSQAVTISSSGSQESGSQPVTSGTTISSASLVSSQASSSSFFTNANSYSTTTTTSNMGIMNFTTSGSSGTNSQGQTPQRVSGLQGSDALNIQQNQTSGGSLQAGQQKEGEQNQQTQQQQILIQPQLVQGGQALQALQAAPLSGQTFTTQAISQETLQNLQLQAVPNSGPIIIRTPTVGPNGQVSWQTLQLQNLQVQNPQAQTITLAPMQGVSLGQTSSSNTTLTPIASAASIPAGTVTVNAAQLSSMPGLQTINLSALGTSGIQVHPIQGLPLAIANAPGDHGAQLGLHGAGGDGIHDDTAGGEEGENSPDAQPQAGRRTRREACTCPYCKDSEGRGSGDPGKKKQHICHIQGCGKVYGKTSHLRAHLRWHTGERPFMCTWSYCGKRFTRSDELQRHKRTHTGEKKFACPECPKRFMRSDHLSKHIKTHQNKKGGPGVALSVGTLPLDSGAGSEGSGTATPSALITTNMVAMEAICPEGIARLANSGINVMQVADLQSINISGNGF

The nature of test [7]: ATG_SREBP_CIS: Attagene CIS-FACTORIAL HepG2 Assay for human Sterol Regulatory Element Binding (SREBP) (AID 2282962). The settings on record: HepG2 Attagene cis-factorial SREBP reporter, mRNA; actives raise or lower the signal. In outline: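 HepG2 cells transiently transfected with multiplexed cis-promoter reporter units sensing endogenous transcription factors; reporter mRNA measured 24 h after dosing by RT-PCR, 6-FAM labeling, HpaI digestion and capillary electrophoresis. Bidirectional fit versus DMSO.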

Test [8] addresses Signal transducer and activator of transcription 3 (Homo sapiens) (UniProt P40763). Nature of the test: ATG_STAT3_CIS: Attagene CIS-FACTORIAL HepG2 Assay for human Signal Transducer and Activator of Transcription 3 (STAT3) (AID 2282963). The settings on record: HepG2, Attagene cis-factorial STAT3 reporter transcription; actives raise or lower the signal. Put shortly:
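After a 24 h compound incubation, total RNA from MRTU-transfected HepG2 cells was converted to cDNA and reporter sequences PCR-amplified, labelled and profiled by capillary electrophoresis. Gain and loss of signal were referenced to DMSO.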

A short description of test [9]: ATG_TA_CIS: Attagene CIS-FACTORIAL HepG2 Assay for human TA Basal Promoter (AID 2282964). The settings on record: HepG2 Attagene CIS-factorial TA basal promoter reporter; actives raise or lower the signal. In outline:
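Steps: transfect HepG2 with MRTUs; dose 24 h; isolate RNA, DNase-treat, reverse-transcribe; PCR and FAM-label reporter cDNA; digest with HpaI 2h at 37 C; run capillary electrophoresis. Activity fitted both directions against DMSO.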

Test [10] is described as follows: ATG_TCF_b_cat_CIS: Attagene CIS-FACTORIAL HepG2 Assay for human T-Cell-Factor with beta-catenin (TCF/b-cat) (AID 2282965). The settings on record: HepG2 TCF/beta-catenin cis-reporter transcription, actives raise or lower the signal. In outline: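 Measured: reporter mRNA in HepG2 transiently transfected with cis-promoter reporter units, 24 h after chemical addition. Fitting was bidirectional, DMSO as negative control.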

Test [11] in a line: ATG_TAL_CIS: Attagene CIS-FACTORIAL HepG2 Assay for human TAL Basal Promoter (AID 2282966).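 Also: background control endpoint measuring basal TAL promoter reporter mRNA not a specific factor.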 The settings on record: HepG2 Attagene cis-factorial TAL promoter reporter; actives raise or lower the signal. Put shortly:
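Fluorescence of labelled reporter cDNA fragments, resolved by capillary electrophoresis, gave the readout. Human HepG2 liver cells carried transiently transfected cis-element reporter units and were treated for 24 hours; activity was fitted bidirectionally against DMSO.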

Test [12] can be described thus: ATG_TGFb_CIS: Attagene CIS-FACTORIAL HepG2 Assay for human Transforming Growth Factor (TGF) (AID 2282967). The settings on record: HepG2 Attagene CIS TGFb reporter, mRNA transcription; actives raise or lower the signal. In outline: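 Cells were dosed for 24 hours, after which total RNA was reverse-transcribed and reporter sequences amplified, labeled and sized by capillary electrophoresis. Activity was fitted in both directions against DMSO.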

Test [13] is described as follows: ATG_VDRE_CIS: Attagene CIS-FACTORIAL HepG2 Assay for human Vitamin D Receptor Element (VDRE) (AID 2282968). The settings on record: HepG2 VDRE cis-reporter transcription, actives raise or lower the signal. Put shortly:
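In transiently transfected HepG2 liver cells, gain or loss of reporter mRNA after 24 h exposure is scored relative to DMSO, using fluorescence detection by capillary electrophoresis of RT-PCR products.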

In test [14] the target is Nuclear receptor subfamily 1 group I member 3 (Homo sapiens) (UniProt Q14994). Nature of the test: ATG_CAR_TRANS: Attagene TRANS-FACTORIAL HepG2 Assay for human Constitutive Androstane Receptor (CAR) (AID 2282969; active = hit-call score of the fitted dose curve at least 0.9, where 1 is the maximum;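 also: activators raise reporter mRNA above DMSO so AC50 marks induction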). The settings on record: HepG2 Attagene TRANS-FACTORIAL CAR reporter. In outline:
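Readout is reporter mRNA induction, quantified by fluorescent primer extension and capillary electrophoresis after RT-PCR. Cells were HepG2 transiently carrying chimeric NR-Gal4 constructs with GAL4-UAS reporters, treated for 24 h; activity scored upward from DMSO.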

Test [15] deals with Estrogen-related receptor gamma (Homo sapiens) (UniProt P62508). The test can be described thus: ATG_ERRg_TRANS: Attagene TRANS-FACTORIAL HepG2 Assay for human Estrogen-Related Receptor gamma (ERRg) (AID 2282977; active = hit-call score of the fitted dose curve at least 0.9, where 1 is the maximum;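 also: hits increase reporter signal over DMSO so potencies reflect activators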). The settings on record: HepG2 Attagene TRANS reporter, ERRg transactivation. Put shortly:
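HepG2 cells transiently transfected with multiplexed GAL4-UAS reporter units and chimeric NR-Gal4 constructs were exposed to test chemicals for 24 h. Reporter mRNA was measured by RT-PCR, 6-FAM primer extension, HpaI digestion and capillary electrophoresis; gain-of-signal versus DMSO.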

Test [16] concerns the target X-box-binding protein 1 (Homo sapiens) (UniProt P17861). The test can be described thus: ATG_Xbp1_CIS: Attagene CIS-FACTORIAL HepG2 Assay for human X-box Binding Protein 1 (XBP1) (AID 2282972). The settings on record: HepG2 XBP1 cis-element reporter, Attagene multiplex; actives raise or lower the signal. Put shortly:
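HepG2 cells transiently transfected with multiple cis-element reporter units report endogenous TF activity; 24 h exposure, then reporter mRNA measured by RT-PCR, 6-FAM labelling, HpaI digestion and capillary electrophoresis. Bidirectional fitting versus DMSO.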

Test [17] is described as follows: ATG_M_19_TRANS: Attagene TRANS-FACTORIAL HepG2 Assay for M19 Transcription Factor (Internal Marker) (AID 2282974; active = hit-call score of the fitted dose curve at least 0.9, where 1 is the maximum). The settings on record: HepG2 Attagene TRANS-FACTORIAL M19 internal marker reporter. Put shortly:
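Reporter mRNA induction was measured in transfected HepG2 cells 24 h after dosing. Endpoint fitted upward relative to DMSO and serves as a background control within the multiplexed TRANS panel.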

The nature of test [18]: ATG_GAL4_TRANS: Attagene TRANS-FACTORIAL HepG2 Assay for GAL4 (Internal Marker) (AID 2282976; active = hit-call score of the fitted dose curve at least 0.9, where 1 is the maximum). The settings on record: HepG2 Attagene TRANS GAL4 internal marker reporter. In outline:
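First, HepG2 cells were transfected with reporter units under GAL4-UAS control. Next, they were treated with chemical for 24 h. Finally, RNA was reverse-transcribed, PCR-amplified, FAM-labelled and resolved by capillary electrophoresis, with induction scored against DMSO.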

For test [19], the target named is Glucocorticoid receptor (Homo sapiens) (UniProt P04150). Nature of the test: ATG_GR_TRANS: Attagene TRANS-FACTORIAL HepG2 Assay for human Glucocorticoid Receptor (GR) (AID 2282978; active = hit-call score of the fitted dose curve at least 0.9, where 1 is the maximum;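 also: activators score as hits since higher reporter transcript over DMSO is fitted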). The settings on record: HepG2 Attagene TRANS GR reporter, mRNA transcription. In outline:
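Reporter transcript levels, detected by fluorescence after RT-PCR and capillary electrophoresis, served as the endpoint. HepG2 cells bearing transfected GAL4-UAS reporters responsive to NR-GAL4 chimeras were incubated with compound 24 h; DMSO defined baseline.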

Broadly, the AC50 is the concentration at which the activity in the assay is half-maximal.

Results filed as inconclusive are left out. Activity calls are given as the source filed them. The calls were made as follows, unless noted: active = hit-call score of the fitted dose curve at least 0.9, where 1 is the maximum; inactive = score below 0.9.

Signal transducer and activator of transcription 3 (Homo sapiens), sequence (P40763 whole entry, looked up): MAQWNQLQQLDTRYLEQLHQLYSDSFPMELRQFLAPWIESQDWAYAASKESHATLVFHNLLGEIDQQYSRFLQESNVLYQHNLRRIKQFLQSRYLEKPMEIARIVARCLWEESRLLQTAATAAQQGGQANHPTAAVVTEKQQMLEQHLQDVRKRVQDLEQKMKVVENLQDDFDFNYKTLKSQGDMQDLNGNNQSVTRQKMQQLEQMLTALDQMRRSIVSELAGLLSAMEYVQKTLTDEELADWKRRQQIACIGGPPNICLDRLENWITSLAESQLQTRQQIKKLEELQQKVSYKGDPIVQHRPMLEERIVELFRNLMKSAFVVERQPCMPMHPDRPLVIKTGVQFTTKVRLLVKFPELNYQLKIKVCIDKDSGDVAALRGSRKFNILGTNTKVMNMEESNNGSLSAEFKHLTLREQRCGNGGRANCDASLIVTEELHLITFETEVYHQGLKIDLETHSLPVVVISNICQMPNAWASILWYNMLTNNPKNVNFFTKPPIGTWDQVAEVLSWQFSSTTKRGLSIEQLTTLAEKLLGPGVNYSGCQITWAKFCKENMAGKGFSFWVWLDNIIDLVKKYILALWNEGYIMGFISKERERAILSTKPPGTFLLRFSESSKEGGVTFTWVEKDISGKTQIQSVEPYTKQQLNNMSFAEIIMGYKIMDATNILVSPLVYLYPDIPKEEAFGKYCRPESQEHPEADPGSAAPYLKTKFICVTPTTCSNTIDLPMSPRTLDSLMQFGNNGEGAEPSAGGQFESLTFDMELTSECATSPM
Nuclear receptor subfamily 1 group I member 3 (Homo sapiens), sequence (Q14994 whole entry, looked up, the tested form may be a part): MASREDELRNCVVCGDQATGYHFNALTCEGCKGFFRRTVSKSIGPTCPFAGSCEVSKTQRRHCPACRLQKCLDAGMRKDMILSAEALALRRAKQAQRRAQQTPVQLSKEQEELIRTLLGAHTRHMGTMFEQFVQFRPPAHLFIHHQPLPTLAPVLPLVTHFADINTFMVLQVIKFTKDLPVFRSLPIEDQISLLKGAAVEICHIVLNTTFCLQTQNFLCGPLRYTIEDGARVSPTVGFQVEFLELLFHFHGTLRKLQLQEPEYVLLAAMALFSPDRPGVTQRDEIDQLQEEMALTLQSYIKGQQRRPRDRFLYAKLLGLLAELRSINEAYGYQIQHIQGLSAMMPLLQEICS
Glucocorticoid receptor (Homo sapiens), sequence (P04150 whole entry, looked up, the tested form may be a part): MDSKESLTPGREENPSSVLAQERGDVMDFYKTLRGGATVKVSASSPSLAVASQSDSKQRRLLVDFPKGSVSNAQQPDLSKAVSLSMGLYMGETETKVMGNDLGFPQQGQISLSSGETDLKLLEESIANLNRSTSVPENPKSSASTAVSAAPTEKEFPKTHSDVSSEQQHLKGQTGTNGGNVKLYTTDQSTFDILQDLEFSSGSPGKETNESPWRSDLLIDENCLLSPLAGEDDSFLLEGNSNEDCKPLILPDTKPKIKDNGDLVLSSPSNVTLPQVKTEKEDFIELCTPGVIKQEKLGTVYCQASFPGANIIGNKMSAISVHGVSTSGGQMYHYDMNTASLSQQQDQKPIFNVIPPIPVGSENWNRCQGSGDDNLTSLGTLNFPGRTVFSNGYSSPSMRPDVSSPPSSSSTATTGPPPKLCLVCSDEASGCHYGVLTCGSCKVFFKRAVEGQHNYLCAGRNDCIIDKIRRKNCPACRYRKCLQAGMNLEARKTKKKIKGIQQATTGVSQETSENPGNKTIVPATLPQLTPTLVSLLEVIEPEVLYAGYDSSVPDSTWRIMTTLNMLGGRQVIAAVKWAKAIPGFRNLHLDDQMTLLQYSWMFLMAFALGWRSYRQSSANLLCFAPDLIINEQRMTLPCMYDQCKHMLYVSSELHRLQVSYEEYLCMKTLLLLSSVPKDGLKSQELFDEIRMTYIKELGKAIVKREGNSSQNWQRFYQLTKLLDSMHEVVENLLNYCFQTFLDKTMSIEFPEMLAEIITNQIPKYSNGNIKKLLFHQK
X-box-binding protein 1 (Homo sapiens), sequence (P17861 whole entry, looked up): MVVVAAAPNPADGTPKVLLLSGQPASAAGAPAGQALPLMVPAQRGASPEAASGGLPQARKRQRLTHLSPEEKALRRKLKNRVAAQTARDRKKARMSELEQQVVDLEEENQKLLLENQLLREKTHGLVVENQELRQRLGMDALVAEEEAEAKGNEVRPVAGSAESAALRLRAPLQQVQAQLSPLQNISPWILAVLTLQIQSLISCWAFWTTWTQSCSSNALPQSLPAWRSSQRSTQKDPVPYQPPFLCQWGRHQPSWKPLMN
Estrogen-related receptor gamma (Homo sapiens), sequence (P62508 whole entry, looked up, the tested form may be a part): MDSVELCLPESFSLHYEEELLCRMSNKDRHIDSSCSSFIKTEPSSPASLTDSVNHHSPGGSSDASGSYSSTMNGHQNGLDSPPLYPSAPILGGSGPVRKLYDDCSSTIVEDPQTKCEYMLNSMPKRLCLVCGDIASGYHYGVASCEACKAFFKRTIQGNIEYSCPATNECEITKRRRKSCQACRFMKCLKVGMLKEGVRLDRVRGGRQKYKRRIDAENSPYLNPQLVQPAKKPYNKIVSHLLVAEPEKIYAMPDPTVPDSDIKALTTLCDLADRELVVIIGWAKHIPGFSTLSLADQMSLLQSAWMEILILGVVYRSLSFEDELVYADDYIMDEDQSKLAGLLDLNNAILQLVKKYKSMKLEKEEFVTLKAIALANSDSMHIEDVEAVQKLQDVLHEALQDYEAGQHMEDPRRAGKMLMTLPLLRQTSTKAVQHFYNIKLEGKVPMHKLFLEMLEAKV

`CCCCCCCCCCCCc1ccccc1`: the outcome in test [1], in test [2], in test [3], in [4], in [5] and in test [6] was inactive. The molecule was classed as inactive in [7], in test [8], in test [9], in [10], in [11] and in [12]. The molecule was classed as inactive in test [13], in test [14] and in test [15].

`CC1(C)C(=O)N(Br)C(=O)N1Br`: the result in [1], in test [2], in test [3], in test [4], in test [5] and in [6] was inactive. Besides, the call in test [7], in test [8], in test [9], in test [10], in test [11] and in test [12] was inactive. Besides, the outcome in test [13] was inactive.

`CC(C)CCCCCCCOC(=O)CCCCC(=O)OCCCCCCCC(C)C`: the molecule was called inactive in [1], in [3], in test [4], in test [5], in test [6] and in [7]. The molecule was classed as inactive in test [8], in test [9], in test [10], in test [11], in test [12] and in [13]. The molecule was classed as inactive in test [14], in [16], in [17], in test [18] and in [19]. In test [2], the AC50 is 100 µM (active).

Regarding `Fc1ccccc1[C@@H](F)COC1CCC(Nc2ncnc3[nH]ncc23)CC1` (stereo not given in full), the molecule was classed as inactive in [1], in test [5], in test [8], in test [10], in test [11] and in [12]. The result in [17] was inactive. The AC50 in [2] is 25.4 µM (active); in test [3], 4.79 µM (active); in test [4], 26.1 µM (active); in test [6], 168 µM (active); in [7], 4.65 µM (active); in test [9], 4.57 µM (active). Moreover, the concentration at half-maximal activity (AC50) in [13] was 26 µM (active).
